Measurements reported in PubChem BioAssay (NCI).
About 83,000 compounds went through this panel and 20% of them were active in at least one assay; those are over-represented in the sample as a whole.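 Activity criterion: percent growth below 10, measured after cells in 96-well plates were exposed to a single compound concentration for 48 hours.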 Values without a mark were called inactive. The source made the active and inactive calls.

Experiments:
Assay in all cases: NCI-60 one-dose screen, 48 h (100 = growth as untreated, 0 = no growth, -100 = all killed)
Settings in all cases: 10 µM unless noted
[1] = tested on: SK-MEL-2 melanoma
[2] = tested on: SN12C renal
[3] = tested on: UO-31 renal
[4] = tested on: TK-10 renal
[5] = tested on: ACHN renal
[6] = tested on: CAKI-1 renal
[7] = tested on: A498 renal
[8] = tested on: CCRF-CEM leukemia
[9] = tested on: MOLT-4 leukemia
[10] = tested on: RPMI-8226 leukemia
[11] = tested on: OVCAR-8 ovarian
[12] = tested on: OVCAR-5 ovarian
[13] = tested on: OVCAR-4 ovarian
[14] = tested on: SK-OV-3 ovarian
[15] = tested on: IGROV1 ovarian
[16] = tested on: OVCAR-3 ovarian
[17] = tested on: HS 578T breast
[18] = tested on: NCI/ADR-RES ovarian
[19] = tested on: SR leukemia
[20] = tested on: EKVX NSCLC

| Structure (SMILES) | growth [1] | growth [2] [%] | growth [3] [%] | growth [4] [%] | growth [5] | growth [6] [%] | growth [7] [%] | growth [8] | growth [9] | growth [10] | growth [11] [%] | growth [12] [%] | growth [13] [%] | growth [14] [%] | growth [15] | growth [16] | growth [17] [%] | growth [18] [%] | growth [19] | growth [20] [%] |
| --- | --- | --- | --- | --- | --- | --- | --- | --- | --- | --- | --- | --- | --- | --- | --- | --- | --- | --- | --- | --- |
| CC(=O)c1cccs1 | 112% | 96.8 | 106 | 103 | 102% | 102 | 76.6 | 113% | 95.4% | 110% | 102 | 103 | 106 | 99 | 110% | 103% | 99.2 | 95.6 |  |  |
| O=C(Nc1ccccc1)c1ccco1 | 99.1% | 109 | 86.1 | 98.9 | 107% | 95.9 |  | 107% | 93.5% |  | 101 | 110 | 100 | 103 | 105% | 114% | 103 | 107 | 100% |  |
| Cn1/c(=N\N=C\c2ccccc2OCCO)sc2ccccc21 | 104% | 102 | 57.2 | 109 | 92.5% | 88.9 |  | 93.3% | 62.7% | 81% | 100 |  | 106 | 104 | 70.2% | 95.2% | 99.8 | 109 | 89% |  |
| O=C1C=C[C@H](O)[C@@]2(CO)O[C@@H]12 | -12.4% (active) | 88.7 | 48.1 | 109 | 76.7% | 40 | 101 | -51% (active) |  |  | 78.2 | 126 | 90 | 115 | 27.6% | 55% | 100 | 86.3 |  |  |
| CN(C(=S)S(=O)(=O)C12CC3CC(CC(C3)C1)C2)c1ccccc1 | 69.2% | 90.4 | 71.5 | 107 | 93.9% | 81.8 |  | 15.9% | 11.9% | 83.9% | 98.6 | 89.6 |  | 99.9 | 8.02% (active) | 73.7% |  | 102 |  |  |
| O=S(=O)(OCCOS(=O)(=O)c1ccccc1)c1ccccc1 | 103% | 97.1 | 83.2 | 102 | 105% | 89.8 |  | 92.9% |  | 100% | 97 | 111 | 101 | 96.3 | 105% | 94.3% | 108 | 95.5 | 93.7% |  |
| Clc1cccc(Cl)c1C1CSc2ccccc2N=C1c1ccccc1 (stereo unspecified) | 90.2% | 75.5 | 55.3 | 117 | 76.8% |  | 124 | -12.9% (active) |  | -14.8% (active) |  | 101 | 73 | 96.5 | 91.8% | 69.6% | 88.1 | 73.3 | -14% (active) |  |
| BrCc1cccc(C[P+](c2ccccc2)(c2ccccc2)c2ccccc2)c1 | 70.4% | 57.7 | 70.7 | 90.8 | 82.7% |  | 84.1 | 36.1% | 84.9% | 22.6% | 29.2 | 81.2 | 36.8 | 90.2 | 38.8% | 14.2% |  | 111 | 50.3% |  |
| Nc1c(O)c(S(=O)(=O)O)c(O)c2c1C(=O)c1ccccc1C2=O | 6.13% (active) | 28.1 | 12.2 | 21.7 | 4.01% (active) | 13.5 |  | 28% | 5.87% (active) | 11.5% | 27.8 | 42.8 | 26.1 | 22.9 | 19.2% | 8.87% (active) | 59.7 | 17.8 | 13.8% |  |
| O=C(O)c1ccc([N+](=O)[O-])cc1S(=O)(=O)O | 95.9% | 103 | 102 | 99.3 | 106% | 110 | 108 | 81.2% | 105% | 99.5% |  | 106 | 116 | 103 | 108% | 99.4% | 100 | 104 |  |  |
| CCOC(=O)C(CCC#N)(CCC#N)C(=O)OCC | 112% | 105 | 95.2 | 102 | 109% | 102 |  | 94.7% | 97.3% | 96.6% | 104 | 97.8 | 96 | 108 | 126% | 102% | 95.2 | 105 | 103% |  |
| O=C(O)c1cccc(-n2ncc(Cl)c(Cl)c2=O)c1 |  | 100 | 107 | 154 | 106% | 98.6 | 113 | 98.3% | 96.5% | 93.8% | 107 | 106 | 91.1 | 106 | 130% | 118% | 98.3 | 110 |  |  |
| O=C(CCl)Nc1ccccc1SCc1cc(Cl)cc2c1OCOC2 |  | 91.3 | 75.7 | 126 | 85.5% | 35 | 103 | -27.5% (active) | 50.7% | 94% | 75.4 | 101 | 47.7 | 80.8 | -43% (active) | 26.1% | 102 | 101 | 31.9% |  |
| COc1cc(OC)c(NC(=O)C(Sc2nc(C)cc(C)c2C#N)c2ccccc2)cc1Cl (stereo unspecified) |  | 98.5 | 102 | 96.3 | 85.8% | 94.6 |  | 99.4% | 90.9% | 119% | 88.6 | 106 | 105 | 85.3 | 93.4% | 113% | 86.7 | 96.9 | 98.4% |  |
| COc1ccc(/C=N/NC(=O)COCC(=O)N/N=C/c2ccc(OC)cc2)cc1 |  | 99 | 92.5 | 115 | 97.2% | 98.8 | 85.6 | 86.8% | 98.3% |  | 104 | 108 | 90.5 | 108 | 110% | 108% | 114 | 112 | 96.7% |  |
| O=C(CCl)Oc1ccc([N+](=O)[O-])cc1 |  | 116 | 60.8 | 109 | 109% | 124 |  | 95.9% | 105% | 103% | 102 | 107 | 106 | 133 | 106% | 121% | 128 | 105 | 102% | 112 |
| O=C(O)Cc1ccc(Cl)cc1 |  | 122 | 99.4 | 107 | 103% |  | 95.9 | 132% | 8.9% (active) | 99.1% | 97.7 | 111 | 107 | 121 | 109% | 150% | 99.6 | 109 | 44.8% | 79.2 |
| CCCC(OC(C)=O)c1ccc2c(c1)OCO2 (stereo unspecified) |  | 106 | 86.8 | 106 | 111% | 101 | 96.7 | 105% | 107% | 107% | 99 | 106 | 110 | 105 | 104% | 105% |  | 104 | 103% |  |
| C=CCC(OC(C)=O)c1ccc(C(C)C)cc1 (stereo unspecified) |  | 104 | 84.9 | 96.4 | 108% | 121 | 87.3 | 102% |  | 108% | 105 | 109 | 113 | 115 | 123% | 162% | 109 | 107 | 116% | 113 |
